The text below walks through data of PubChem BioAssay (NCATS).

A short description of test [1]: Cell Viability - BJ (AID 421; calls by dose curve;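 note: potency is the fitted concentration of half-maximal effect; cells exposed to compound for 40 hours at 37 °C before readout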). The following applies: BJ fibroblast viability, qHTS. In outline:
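Normal human BJ foreskin fibroblasts, 1500/well in complete medium, treated 40 hr at 37 °C. Cellular ATP by CellTiter-Glo luminescence; normalized to DMSO and 100 uM tamoxifen, AC50 from Hill fit.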

Test [2] in a line: Cell Viability - MRC5 (AID 434; calls by dose curve;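 note: potency is the fitted concentration of half-maximal effect; potency reflects cytotoxicity seen as loss of intracellular ATP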). As to conditions: MRC5 lung fibroblast viability, qHTS. In outline:
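MRC5 normal human lung fibroblasts, 1500 cells/well, exposed to compound for 40 hr at 37 C. Cellular ATP was read by CellTiter-Glo luminescence; data normalized to DMSO and 100 uM tamoxifen, with AC50 from Hill fits.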

Test [3] addresses Mitogen-activated protein kinase 10 (Mus musculus) (UniProt Q61831). In words: JNK3 AlphaScreen Assay (AID 530; active = well fitted curve in either direction with a large enough effect, not every such curve was filed as active;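 note: kinase came from lysate of stimulated human HepG2 cells; signal reports phosphorylation of biotinylated GST-cJun 1-79 at Ser73 with 10 µM ATP; % is set by controls: 0 for no effect and ±100 for the full control effect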). In outline: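 Pre-activated (IL-1β/TNFα) JNK3 in HepG2 lysates phosphorylates biotin-GST-cJun(1-79), 10 uM ATP; anti-phospho-cJun(Ser73) AlphaScreen read at room temperature, pH 7.6 Tris buffer. Compounds pre-incubated 15 min as titrations.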
A general note: Bead proximity is the source of the signal in Alpha formats.

The nature of test [4]: Cell Viability - N2a (AID 540).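 Note: plate controls were DMSO alone for no effect and tamoxifen control for full effect; nearly all actives have a fitted effect of over 45% in size.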 The following applies: N2a mouse neuroblastoma cell viability; activity change, negative = cytotoxicity: at 92.2 µM (top of the series). In outline:
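Luminescent ATP signal (CellTiter-Glo, 20 min at room temperature) served as the viability read-out after N2a cells were treated with compounds for 40 hours at 37 °C. Concentration-response data were fitted to the Hill equation for AC50.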

A short description of test [5]: Cellular Toxicity (caspase-3) HepG2 (AID 654).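 Note: cells exposed to compound for 16 hours before reading; 0% = DMSO alone and 100% = caspase signal from 100 µM tamoxifen.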 The method, boiled down:
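Cells plated 5 hr at 37 °C, compound added, incubated 16 hr at 37 °C. Caspase-Glo 3/7 reagent followed, 20 min at room temperature, then luminescence read. Activation scored as signal increase; AC50 from Hill fit.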

A short description of test [6]: Cellular Toxicity (caspase-3) BJ (AID 658).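 Note: 0% = DMSO basal and 100% = 10 µM staurosporine.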 The method, boiled down:
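BJ human foreskin fibroblasts, 1000 cells/well, treated 16 hours at 37 °C in complete medium; caspase 3/7 activity by Caspase-Glo luminescence after 1 hr at room temperature. Normalized to DMSO and 10 uM staurosporine; AC50 from Hill fits.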

A short description of test [7]: Cellular Toxicity (caspase-3) MRC-5 (AID 659).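 Note: 0% = DMSO basal and 100% = 10 µM staurosporine.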 In outline:
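MRC-5 human normal lung fibroblasts, 1500 cells/well, treated 16 h at 37 °C in complete medium. Caspase 3/7 measured by Caspase-Glo luminescence after 1 h at room temperature. Normalized to DMSO and 10 uM staurosporine; AC50 from Hill fit.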

Test [8] can be described thus: Cellular Toxicity (caspase-3) Hek293 (AID 664).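 Note: cells exposed to compound for 16 h at 37 °C before readout.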 As to conditions: HEK293 caspase-3 activation, DMSO = 0%, 100 µM tamoxifen = 100%; at 92.2 µM (top of the series). In outline:
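Cells plated, 5 hr at 37 °C; compounds added; 16 hr at 37 °C; Caspase-Glo 3/7 reagent, 20 min RT; luminescence read. Activation expressed relative to DMSO and 100 uM tamoxifen, AC50 by Hill model.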

A short description of test [9]: Cellular Toxicity (caspase-3) N2a (AID 665).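 Note: compound exposure lasted 16 h at 37 °C before readout.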 In outline:
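N2a cells, 1500/well, 5 h settle at 37 °C; cpd 16 h, 37 °C; Caspase-Glo 3/7, 1 h RT; luminescence. Norm: DMSO = 0, 10 uM staurosporine = 100%. AC50, Hill fit.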

Test [10] in a line: Cellular Toxicity (caspase-3) NIH 3T3 (AID 666).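 Note: caspase signal read after 16 h compound exposure; 0% = DMSO basal and 100% = 100 µM tamoxifen stimulation.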 In outline:
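Luminescence from aminoluciferin released by caspase-3/7 cleavage of a peptide substrate served as read-out. Mouse fibroblast NIH 3T3 cells were exposed to compounds over a concentration range for 16 hours, and AC50 values came from standard Hill modelling.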

The target of test [11] is Cytochrome P450 3A4 (Homo sapiens) (UniProt P08684). In words: qHTS Assay for Inhibitors and Substrates of Cytochrome P450 3A4 (AID 884). Note: % is set by controls: 0 for no effect and ±100 for the full control effect; nearly all actives have a fitted effect of over 50% in size. In outline:
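20 nM human CYP3A4 with 25 uM Luciferin-PPXE (at KM) in 200 mM KPO4, preincubated 10 min with compound; NADPH regeneration started a 60 min RT reaction. Luciferin detected by luminescence, normalized to 57 uM ketoconazole as full inhibition.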

Test [12] is described as follows: MultiTox-Fluor Cytotoxicity Assay - LYMP1-001 - Dead Cells (AID 946).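 Note: 0% = DMSO and 100% = tetraoctylammonium bromide.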 The method, boiled down: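 LYMP1-001 lymphoblastoid cells (2500/well) treated 16 h at 37 C. Dead-cell protease cleavage of bis-AAF-R110 read at Ex/Em 485/520. Normalized to DMSO and 15 uM tetraoctylammonium bromide; AC50 from Hill fits.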
A short description of test [13]: MultiTox-Fluor Cytotoxicity Assay - LYMP1-002 - Live Cells (AID 955). Note: % is set by controls: 0 for no effect and ±100 for the full control effect. In outline:
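Read-out is live-cell protease activity (cell-permeant GF-AFC substrate, fluorescence Ex/Em=405/510), where a decrease indicates acute toxicity. Human lymphoblastoid cells were treated 16 hours at 37 C in a concentration series, and AC50 values came from standard Hill modelling.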

Test [14] can be described thus: MultiTox-Fluor Cytotoxicity Assay - LYMP1-003 - Dead Cells (AID 961).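 Note: 0% = DMSO and 100% = tetraoctylammonium bromide; nearly all actives have a fitted effect of over 70% in size.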 In outline:
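LYMP1-003 human lymphoblastoid cells (2500/well) exposed to compound 16 h at 37 C in complete medium; dead-cell protease read with bis-AAF-R110 fluorescence (Ex/Em 485/520) after 60 min at room temperature. Normalized to DMSO and 15 uM tetraoctylammonium bromide; AC50 from Hill fit.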

The nature of test [15]: MultiTox-Fluor Cytotoxicity Assay - LYMP1-003 - Live Cells (AID 962).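 Note: 0% = DMSO only and full loss = 92 µM tetraoctylammonium bromide; cytotoxic hits lower the live-cell protease signal.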 In outline:
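qHTS, 1536-well; 2500 cells/well LYMP1-003; 5 hr 37 C settle; cpd 16 hr 37 C; MultiTox-Fluor reagent 60 min RT; live-cell protease fluor. 405/510; Hill-fit AC50; tetraoctylammonium bromide pos. ctrl.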

Test [16] in a line: Cell Viability - LYMP2-026 (AID 989).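 Note: cells exposed to compound for 24 h at 37 °C; % is set by controls: 0 for no effect and ±100 for the full control effect; nearly all actives have a fitted effect of over 50% in size.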 The method, boiled down: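 Luminescent ATP signal (CellTiter-Glo, 30 min room temperature) measures viable lymphoblastoid cells after 24 hr compound treatment at 37 C. Decreased ATP reflects acute toxicity; AC50 values come from Hill-equation modeling.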
Test [17] is described as follows: Cell Viability - LYMP1-002 - Assay at 24 hr (AID 993). Note: % is set by controls: 0 for no effect and ±100 for the full control effect. In outline:
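Cells plated 2500/well, 5 hr 37 C; compounds added, 24 hr 37 C; CellTiter-Glo added, 30 min RT; luminescence read. Tetraoctylammonium bromide positive control. Hill-equation AC50.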

Test [18] can be described thus: qHTS assay for small molecule agonists of retinoid X receptor alpha signaling (AID 588544). As to conditions: HEK293T RXRa-UAS-bla, beta-lactamase reporter, 18 h; 530 nm emission.
The target of test [19] is Peroxisome proliferator-activated receptor alpha (Homo sapiens) (UniProt Q07869). In words: qHTS assay for small molecule agonists of the peroxisome proliferator-activated receptor alpha (PPARalpha) signaling pathway (AID 651778). Note: % of control where 0% means no effect. As to conditions: PathHunter PPARalpha complementation, chemiluminescence, 6 h; stronger effect = higher value. The method, boiled down: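 Enzyme-fragment complementation assay in which ligand-bound PPARalpha translocates and forms an active enzyme that generates chemiluminescence. Cells were plated overnight, exposed to compound for 6 hr at 37 C, and then given detection reagent for 60 min at room temperature.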
A general note: qHTS replaces the single test concentration by a dilution series.

Test [20] is described as follows: qHTS assay for cell viability of the p53RE-bla HCT-116 cell line (AID 743292). Note: % is set by controls: 0 for no effect and ±100 for the full control effect; nearly all actives have a fitted effect of over 55% in size. The method, boiled down: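 CellSensor p53RE-bla HCT-116 cells (4,000/well) pre-incubated 5 h at 37 C, then exposed to compounds in DMSO for 16 h at 37 C. Viability read as ATP content by CellTiter-Glo luminescence after 30 min at room temperature.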

Where “and” joins values, the source holds several entries; their conditions need not be identical. Equal entries are not always repeated. Records with an inconclusive call do not appear. Calls of active or inactive are those of the source. Unless noted, calls come from the whole dose curve; as a rule, active = well fitted curve in the direction sought with a large enough effect; inconclusive = small, poorly fitted or top-dose-only effect, or another doubt; inactive = no such curve, though single readings can be large; an effect the other way counts as inactive or inconclusive. Bounds are passed on as bounds.

Sequence of Peroxisome proliferator-activated receptor alpha (Homo sapiens) (Q07869 whole entry, looked up, the tested form may be a part): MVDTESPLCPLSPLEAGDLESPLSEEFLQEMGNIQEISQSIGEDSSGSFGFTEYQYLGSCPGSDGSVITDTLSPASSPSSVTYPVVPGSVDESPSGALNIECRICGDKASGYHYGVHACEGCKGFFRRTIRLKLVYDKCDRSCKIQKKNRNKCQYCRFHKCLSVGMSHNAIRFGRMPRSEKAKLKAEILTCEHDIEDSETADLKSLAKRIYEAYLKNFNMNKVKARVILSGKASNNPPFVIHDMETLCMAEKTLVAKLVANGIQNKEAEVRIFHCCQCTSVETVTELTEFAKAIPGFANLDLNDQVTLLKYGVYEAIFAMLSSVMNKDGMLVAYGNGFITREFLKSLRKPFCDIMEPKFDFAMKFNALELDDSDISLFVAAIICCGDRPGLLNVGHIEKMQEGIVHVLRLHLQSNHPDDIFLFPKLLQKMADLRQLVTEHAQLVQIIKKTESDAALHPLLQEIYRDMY
Sequence of Cytochrome P450 3A4 (Homo sapiens) (P08684 whole entry, looked up): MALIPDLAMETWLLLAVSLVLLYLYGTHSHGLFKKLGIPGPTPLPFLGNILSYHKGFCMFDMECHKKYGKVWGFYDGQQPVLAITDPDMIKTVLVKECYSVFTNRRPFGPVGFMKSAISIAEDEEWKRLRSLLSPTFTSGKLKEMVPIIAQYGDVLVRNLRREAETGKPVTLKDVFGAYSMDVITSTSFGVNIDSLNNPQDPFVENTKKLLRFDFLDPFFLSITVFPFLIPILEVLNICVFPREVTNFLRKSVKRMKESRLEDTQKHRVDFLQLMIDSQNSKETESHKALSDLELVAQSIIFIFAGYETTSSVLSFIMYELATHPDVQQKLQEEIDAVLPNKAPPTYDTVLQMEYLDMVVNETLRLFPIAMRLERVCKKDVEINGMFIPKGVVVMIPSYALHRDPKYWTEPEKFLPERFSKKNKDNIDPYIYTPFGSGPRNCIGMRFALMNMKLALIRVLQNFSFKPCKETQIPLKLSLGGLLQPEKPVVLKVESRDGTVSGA

As to `CCOP(=O)(OCC)OCC`, the Potency in test [1] and in [2] was > 92 µM (inactive) in each case. Moreover, the Potency entry in test [3], in test [4], in test [10], in test [11], in test [14] and in [16] was “inactive” in each case. The Potency result in [17] and in test [20] was “inactive” throughout. Moreover, the molecule was classed as inactive in [5], in [6], in test [7], in [9], in test [12] and in test [13]. The molecule was called inactive in test [15]. Besides, the caspase-3 activation in test [8] was 0.845% (inactive). For the same molecule, the max response in [18] is -8.04% and -7.35%; in [19] it was 0.636% (inactive) and -0.566% (inactive).

In the case of `C=CC(=O)OCCO`, the Potency in test [1] and in test [2] was > 92 µM (inactive) each time. For the same molecule, the Potency entry in test [3], in test [4], in [10], in [11], in [14] and in test [16] was “inactive” each time. The Potency entry in test [17] and in test [20] was “inactive” each time. Besides, the result in test [5], in test [6], in test [7], in test [9], in test [12] and in test [13] was inactive. Besides, in test [15], the molecule was called inactive. Further, the caspase-3 activation in test [8] was 2.01% (inactive). Also, the results for the max response in test [18] and in test [19] were -8.13% and 5.17% (inactive), respectively.

Regarding `CC(=O)[O-].CC(=O)[O-].CC(=O)[O-].[Cr+3]`, the Potency in [1] and in [2] was > 92 µM (inactive) throughout. The Potency result in [3], in test [4], in [10], in [11], in test [14] and in test [16] was “inactive” throughout. Besides, the Potency entry in test [17] and in test [20] was “inactive” throughout. In addition, the call in [5], in test [6], in test [7], in [9], in [12] and in test [13] was inactive. Also, the outcome in test [15] was inactive. In addition, in [8], the caspase-3 activation is 1.42% (inactive). Besides, the max response in [18] is -6.52%; in test [19], -3.23% (inactive).

As for `CCOS(C)(=O)=O`, the Potency in test [1] and in [2] was > 92 µM (inactive) each time. In addition, the Potency result in test [4], in test [10], in test [11], in [14], in test [16] and in test [17] was “inactive” in each case. Besides, the Potency result in [20] is “inactive”. In addition, the molecule was classed as inactive in test [5], in test [6], in [7], in test [9], in test [12] and in [13]. In addition, in test [15], the molecule was classed as inactive. In addition, in test [8], the caspase-3 activation was -3.11% (inactive). Besides, the max response is -9.22% in [18] and 0.417% (inactive) in test [19].

On to `O=[N+]([O-])c1cc(Cl)c(Cl)cc1Cl`, for which the Potency in test [1] and in test [2] was > 92 µM (inactive) throughout. Further, the Potency result in [3], in [4], in [10], in test [11], in test [14] and in test [16] was “inactive” each time. In addition, the Potency result in test [17] and in test [20] was “inactive” each time. For the same molecule, the call in test [5], in test [6], in test [7], in [9], in test [12] and in test [13] was inactive. Further, the outcome in test [15] was inactive. Besides, in [8], the caspase-3 activation is -4.07% (inactive). Further, the max response in test [18] was 10.7%; in test [19], -8.71% (inactive).
